Experimental data taken from PubChem BioAssay AID362 (NMMLSC, 2006).
“And” between values parts separate entries of the source, which are not always exact repeats. Identical values can stand only once. In all, about 4,300 compounds went through this assay and about 60 (1%) were called active. The list comes from a sample in which actives are over-represented; it also holds similar structures and randomly drawn compounds. Values without a mark were called inactive.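 How the source made its calls: active means inhibition of labelled peptide binding to the formyl peptide receptor of at least 65%; inactive means the rest.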

biological target: fMet-Leu-Phe receptor (Homo sapiens) (UniProt P21462); assay: small-molecule ligands of human FPR – U937-FPR cells, fMLFK-FITC, flow cytometry, primary screen (AID 362); settings: fMLFK-FITC displacement; active compounds read high, concentration not given here;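 on inhibition: plate controls were buffer control wells for no effect and unlabeled fMLFF blocking peptide for full effect; higher means less cell fluorescence so more probe displaced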
Sequence (P21462 whole entry, looked up): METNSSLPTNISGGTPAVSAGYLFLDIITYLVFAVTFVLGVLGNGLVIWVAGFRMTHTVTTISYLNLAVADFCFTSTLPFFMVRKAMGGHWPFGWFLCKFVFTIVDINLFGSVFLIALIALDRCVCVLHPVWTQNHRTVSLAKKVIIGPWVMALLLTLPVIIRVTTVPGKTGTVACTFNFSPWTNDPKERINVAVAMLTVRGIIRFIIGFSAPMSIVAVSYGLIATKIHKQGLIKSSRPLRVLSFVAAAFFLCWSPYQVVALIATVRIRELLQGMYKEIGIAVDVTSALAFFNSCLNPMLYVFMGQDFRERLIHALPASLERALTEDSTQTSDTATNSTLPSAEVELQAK

SMILES | inhibition
CCOC(=O)c1c(NC(=O)C2CCCCC2C(=O)O)sc2c1CCC(C(C)(C)C)C2 (stereo unspecified) | 71.7% (active)
O=C(COc1ccc(Cl)cc1)Oc1ccc2c3c(c(=O)oc2c1)CCC3 | 29.6%
Cc1cc(C)c(S(=O)(=O)NCC2CCC(C(=O)NCCc3ccc(Cl)cc3)CC2)c(C)c1 (stereo unspecified) | 18.5%
CC1(C)CC(=O)C(C(c2ccco2)C2C(=O)CC(C)(C)CC2=O)C(=O)C1 | 30.9%
CCc1cc2c(=O)c(Oc3ccccc3)c(C(F)(F)F)oc2cc1O | 70.8% (active)
CC(C)Cn1cc(C(=O)N2CC(C)CC(C)C2)c2c3ccccc3n(C)c2c1=O (stereo unspecified) | 5.3%
CC1(C)CC(=O)C(C(C2=C(O)CC(C)(C)CC2=O)c2cccc(O)c2O)C(=O)C1 (stereo unspecified) | 57%
COCCOC(=O)C1=C(C)NC2=C(C(=O)C(C(=O)OC)C(C)C2)C1c1ccc(OC)cc1 (stereo unspecified) | 16.7%
COC(=O)C1C(=O)C2=C(CC1C)NC(C)=C(C(=O)OCCOC(C)C)C2c1ccc(F)cc1 (stereo unspecified) | 14.3%
O=c1oc2cc(O)ccc2c2c1CCC2 | 7%
O=C(O)C12CC3CC(C1)CC(n1cnc([N+](=O)[O-])n1)(C3)C2 | inactive
O=C(CSc1nc2ccccc2c(=O)n1CC1CCC(C(=O)NCc2ccco2)CC1)NCCC1=CCCCC1 (stereo unspecified) | 7.9%
CCCOCCOC(=O)C1=C(C)NC2=C(C(=O)C(C(=O)OC)C(C)C2)C1c1ccc(N(C)C)cc1 (stereo unspecified) | 78.6% (active)
COc1ccc2c(=O)c(-c3ccccc3OC)c(C(F)(F)F)oc2c1 | inactive
CCCc1cc2c(=O)c(-c3ccc(C(=O)OCC)o3)coc2cc1OC(C)=O | 16.9%
CCCc1cc2c(=O)c(-c3nc(C)cs3)coc2cc1OC(C)=O | inactive
CC1=C(C(=O)OC2CCCCC2)C(c2ccc(Cl)c([N+](=O)[O-])c2)C2=C(CCCC2=O)N1 (stereo unspecified) | inactive
CCCc1cc(=O)oc2cc(OC(C)=O)ccc12 | 17.6%
O=S(=O)(c1ccc(-c2csc(=Nc3cccc4ccccc34)n2CCCCO)cc1)N1CCCCC1 | inactive
CCCc1cc2c(=O)c(-c3nc4ccccc4s3)c(C)oc2cc1OC(C)=O | inactive
COc1ccc(C(C2C(=O)CC(C)(C)CC2=O)C2C(=O)CC(C)(C)CC2=O)cc1OC | 24.6%
CCCc1cc2c(=O)c(-c3ccc(C(=O)OCC)o3)c(C(=O)OCC)oc2cc1OC | 7.1%
O=C(O)c1cccc2c1NC(C(=O)O)C1CC=CC21 (stereo unspecified) | 4.5%
O=c1oc2cc(O)cc(O)c2c2c1CCC2 | 81.6% (active)

SMILES | inhibition
CCCCCCOC(=O)C1=C(C)NC(=O)NC1c1cc(OC)c(O)c(OC)c1 (stereo unspecified) | inactive
Cc1ccc(-n2c3c(c(=O)[nH]c2=O)C(NC(=O)c2ccccc2C)(C(F)(F)F)C(=O)N3)cc1 (stereo unspecified) | 10.6%
CCOc1cc(C2Nc3c(ccc4ccccc34)C3=C2CCCC3=O)cc(Br)c1O (stereo unspecified) | inactive
CCCc1cc(=O)oc2cc(OC(C)=O)cc(OC(C)=O)c12 | 77.3% (active)
O=C(CSc1nc2ccccc2c(=O)n1CC1CCC(C(=O)NCc2ccccc2Cl)CC1)NC1CCCC1 (stereo unspecified) | 4.5%
CCCc1cc(-c2n[nH]c(C)c2-c2ccc(C(=O)OCC)o2)c(O)cc1O | 10.6%
O=C(O)C1CCCCC1C(=O)N1CCN(C/C=C/c2ccccc2)CC1 (stereo unspecified) | inactive
CCOC(=O)C1=C(C)NC2=C(C(=O)C(C(=O)OC)C(C)C2)C1c1ccccc1OC(C)C (stereo unspecified) | 10.1%
O=C(CSc1nc(-c2ccccc2)nc2c1CCCC2)N1CCOCC1 | inactive
CC(C)C1Nc2c(C(=O)O)cccc2C(Nc2ccccc2C(=O)O)C1(C)C (stereo unspecified) | 65.1% (active) and 89.9% (active)
CCCc1cc(=O)oc2cc(OCC(=O)OCC)cc(OCC(=O)OCC)c12 | inactive
O=S(=O)(NC1CCCCCCC1)c1cccc2nsnc12 | inactive
CCCc1cc2c(=O)c(-c3ccc(C(=O)OCC)o3)c(C(=O)OCC)oc2cc1OC(C)=O | 96% (active)
N#CCCN(C(=O)c1cc(Cl)ccc1NS(=O)(=O)c1cccc2nsnc12)C1CCCCC1 | 73% (active)
CCOC(=O)Oc1ccc2c(=O)c(Oc3cccc(C)c3)c(C(F)(F)F)oc2c1 | inactive
CCOC(=O)c1cnc2ccc(OCC)cc2c1N1CCCCCC1 | 25.2%
COc1ccc(N2C3=C(C(=O)CC(C)(C)C3)C(c3ccc(F)cc3)C3=C2CC(C)(C)CC3=O)c(OC)c1 | inactive
CC1(C)CC(=O)C(C(c2cccc([N+](=O)[O-])c2)C2C(=O)CC(C)(C)CC2=O)C(=O)C1 | 78.4% (active)
CC(C)CN(CC(C)C)S(=O)(=O)c1ccc(C(=O)Nc2cccc(-c3nc4ccccc4[nH]3)c2)cc1 | 4.7%
CCOC(=O)c1c(NC(=O)C2CCCCC2C(=O)O)sc(C)c1-c1ccc(Cl)cc1 (stereo unspecified) | 77.1% (active)
O=C(Nc1nccs1)c1cc(N2C(=O)C3C4CCC(C4)C3C2=O)ccc1Cl (stereo unspecified) | inactive
COc1ccccc1C1/C(=C(\O)c2ccc(F)cc2)C(=O)C(=O)N1CCCCCC(=O)O (stereo unspecified) | 11.2%
CCOC(=O)C(CC)Oc1ccc2c3c(c(=O)oc2c1C)CCC3 (stereo unspecified) | inactive
CCOC(=O)C1C(c2cccc([N+](=O)[O-])c2)NC(=O)NC1(O)C(F)(F)F (stereo unspecified) | inactive

SMILES | inhibition
Cc1ccc2nc3c(cc(C(=O)NCc4ccco4)c(=N)n3C3CCCC3)c(=O)n2c1 | inactive
CCOc1ccccc1C(=O)NC1(C(F)(F)F)C(=O)Nc2c1c(=O)[nH]c(=O)n2-c1ccc(F)cc1 (stereo unspecified) | 75.2% (active)
COC(=O)C1C(=O)C2=C(CC1C)NC(C)=C(C(=O)OCCOC(C)C)C2c1ccc(N(C)C)cc1 (stereo unspecified) | 79.4% (active)
CCOC(=O)c1cnc2cc(Cl)c(OC)cc2c1NCCC1=CCCCC1 | 0.9%
CC(C)CC(C(=O)OCC(=O)c1ccc(Cl)cc1)N1C(=O)c2ccccc2C1=O (stereo unspecified) | inactive
COc1ccc2nc(NC(=O)C(NS(=O)(=O)c3ccc4c(c3)CCN4C(C)=O)C(C)C)sc2c1 (stereo unspecified) | inactive
CCOC(=O)c1c(NC(=O)C2C3C=CC(CC3)C2C(=O)O)sc2c1CCCC2 (stereo unspecified) | 4.5%
COC(=O)c1c(-c2cccc(C)c2)csc1NC(=O)C1CCCCC1C(=O)O (stereo unspecified) | 68.9% (active)
CCOC(=O)c1c(NC(=O)C2C3CCC(C3)C2C(=O)O)sc(C)c1-c1ccc(Cl)cc1 (stereo unspecified) | 45.9%
COc1cc(C2C(C(=O)OC3CCCCC3)=C(C)NC3=C2C(=O)CCC3)cc(Cl)c1O (stereo unspecified) | 24.3%
CC1(C)C2([N+](=O)[O-])CN3CC1([N+](=O)[O-])CN(C2)C3C(O)C(O)C(O)C(O)CO (stereo unspecified) | inactive
CCOc1ccccc1C1C2=C(CC(C)(C)CC2=O)Nc2nc(C(F)(F)F)nn21 (stereo unspecified) | 14.1%
O=C1c2cccc3cccc(c23)C(=O)N1CC1CCN(C(=O)C23CC4CC(CC(C4)C2)C3)CC1 | inactive
CC(=O)N1CCc2cc(S(=O)(=O)NC(C(=O)Nc3ccccn3)C(C)C)ccc21 (stereo unspecified) | inactive
O=C(C1CCCN(S(=O)(=O)c2ccccc2)C1)N1CCCCC1 (stereo unspecified) | 7.6%
CC1(C)CC(=O)C2=C(C1)Nc1[nH]n(-c3ccccc3)c(=O)c1C2c1ccccc1Cl (stereo unspecified) | 70.6% (active)
CC1(C)CC(=O)C2=C(C1)Nc1ncnn1C2c1cccc([N+](=O)[O-])c1 (stereo unspecified) | inactive
CCCCCC(=O)Oc1cccc(N2C(=O)C3C4CCC(C4)C3C2=O)c1 (stereo unspecified) | inactive
COc1c(O)ccc(C2Nc3ccc4ccccc4c3C3=C2C(=O)CC(C)(C)C3)c1[N+](=O)[O-] (stereo unspecified) | 15.3%
COc1cccc(C(C2C(=O)CC(C)(C)CC2=O)C2C(=O)CC(C)(C)CC2=O)c1 | 53.4%
CCCOc1ccc(C(=O)CCNC(C(=O)O)C(C)C)cc1 (stereo unspecified) | inactive
CCCOC(=O)c1c(NC(=O)C2CCCCC2C(=O)O)sc(C)c1-c1ccc(F)cc1 (stereo unspecified) | 17.2%
CCOC(=O)c1cccc(N2C(=O)C3C(C2=O)C2C=CC3C23CC3)c1 (stereo unspecified) | 5.1%
